Drawing on PubChem BioAssay (NCI), this text covers growth inhibition for 22 compounds.

Structures are written as SMILES. Several values for one entry are separate records, joined by “and”; a condition that tells them apart may be missing. Equal entries are not always repeated. Compounds without any hit were thinned out: in the full panel of roughly 79,000, 15% have a hit. Values without a mark were called inactive. Activity calls are given as the source filed them. Rule as the data show it: active = growth inhibition above about 70%; inactive = the rest.

A short description of experiment [1]: NCI Yeast Anticancer Drug Screen. Data for the rad50 strain (AID 155).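 Also: 0% = growth of vehicle-only cultures of the same strain.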 The note with it: S. cerevisiae rad50 strain growth inhibition; at 50.0 µM; stronger effect = higher value. The essentials:
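Vehicle-treated cultures provide the reference for the growth inhibition reported for compound-exposed, repair-deficient yeast.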

Experiment [2] in a line: NCI Yeast Anticancer Drug Screen. Data for the mec2-1 strain (AID 157). As to conditions: S. cerevisiae mec2-1 strain, at 50.0 µM, stronger effect = higher value. Put shortly: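 Using mec2-1 yeast: add compound, measure growth, express inhibition versus vehicle-treated cultures.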
Experiment [3] is described as follows: NCI Yeast Anticancer Drug Screen. Data for the sgs1 mgt1 strain (AID 161).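 Also: 0% = growth of cultures given vehicle only.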 The note with it: S. cerevisiae sgs1 mgt1 strain, at 50.0 µM, stronger effect = higher value. The essentials:
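Compounds are added to genetically altered yeast, and growth is compared with cultures given vehicle alone to give percent inhibition.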

A short description of experiment [4]: NCI Yeast Anticancer Drug Screen. Data for the cln2 rad14 strain (AID 165).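 Also: 0% = growth equal to vehicle treated cultures.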 The note with it: S. cerevisiae cln2 rad14 strain, at 50.0 µM, stronger effect = higher value. The essentials: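 Yeast strain cln2 rad14, bearing defects in cell cycle control and DNA repair, serves as the test system; values reflect growth inhibition compared with vehicle.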
Experiment [5] can be described thus: NCI Yeast Anticancer Drug Screen. Data for the bub3 strain (AID 167). As to conditions: S. cerevisiae bub3 mutant strain, at 50.0 µM, stronger effect = higher value. Put shortly: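 Mutant yeast screening strain plus compound; vehicle-treated cultures serve as the 0% inhibition reference.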
Experiment [6] is described as follows: NCI Yeast Anticancer Drug Screen. Data for the mlh1 rad18 strain (AID 175). As to conditions: S. cerevisiae mlh1 rad18 strain growth inhibition; at 50.0 µM; stronger effect = higher value. Put shortly:
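Steps: expose repair-defective yeast to compound; measure growth; express inhibition against vehicle-treated controls.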

For the compound `O=C1C=CC=C[C@@H]2C(C3OCCO3)CC[C@H]12.[C-]#[O+].[C-]#[O+].[C-]#[O+].[Fe]` (some centres not stated), the growth inhibition was 4.3% in experiment [1]; 14.8% in experiment [2]; -7.3% in experiment [3]; 23.1% in experiment [4]; 7.5% in experiment [5]; 4.75% in experiment [6].

For the compound `COP12(OC)NC(=O)OC1(C(F)(F)F)c1ccccc1O2` (configuration not stated), the growth inhibition is -14.9% in experiment [1]; -4% in experiment [2]; -23.9% in experiment [3]; -5.15% in experiment [4]; -28% in experiment [5]; -39% in experiment [6].

For `O=c1c2ccccc2oc2ccccc12` (tested in a mixture with another compound), the growth inhibition is 18.9% in experiment [1]; 17.7% in experiment [2]; 11.7% in experiment [3]; 10.2% in experiment [4]; 23.2% in experiment [5]; 17.1% in experiment [6].

For `N#CC(c1ccccc1)c1ccccc1`, the growth inhibition is -12.9% in experiment [1]; 9.35% in experiment [2]; -4.55% in experiment [3]; -17.6% in experiment [4]; 20.6% in experiment [5]; 31.3% in experiment [6].

With `CCCC(C)C1C(=O)N(C)C(=O)N(C)C1=O` (configuration not stated), the growth inhibition is 14.2% in experiment [1]; -1% in experiment [2]; 11.4% in experiment [3]; 9.9% in experiment [4]; -4.75% in experiment [5]; 14.9% in experiment [6].

For `C1=CC(N2CCOCC2)CC1` (configuration not stated), the growth inhibition in experiment [1] was -24.2%; in experiment [2], 30.2%; in experiment [3], 1.75%; in experiment [4], -45.5%; in experiment [5], -30.4%; in experiment [6], 2.25%.

Turning to `C/C(=N\N(C)C)C(CN1CCCCC1)C(c1ccccc1)c1c(O)c2ccccc2oc1=O` (configuration not stated), the growth inhibition in experiment [1] was -1.35%; in experiment [2], -30.2%; in experiment [3] it was -6.15%; in experiment [4], 4.8%; in experiment [5], 30.1%; in experiment [6] it was -9%.

In the case of `CC(CC(C)(C)[N-]CC[O-])=NCCO.O=[N+]([O-])O.[Cu+2]`, the growth inhibition in experiment [1] was 10.7%; in experiment [2] it was 20.2%; in experiment [3], -5.7%; in experiment [4], -0.05%; in experiment [5], 26.2%; in experiment [6] it was 18.7%.

As for `N#CNc1nnnn1-c1ccccc1` (tested in a mixture with another compound), the growth inhibition in experiment [1] was 7.7%; in experiment [2], 9.35%; in experiment [3] it was 0.55%; in experiment [4], 44.4%; in experiment [5], 11.8%; in experiment [6], -16.9%.

Turning to `CCCNP(=S)(NCCC)NCCC`, the growth inhibition in experiment [1] is 1%; in experiment [2], -10.4%; in experiment [3] it was 8.5%; in experiment [4], -16.4%; in experiment [5] it was 0%; in experiment [6], 22%.

Take `C[N+](C)(C)CCNP(=O)(Oc1ccccc1)c1ccccc1` (configuration not stated): the growth inhibition in experiment [1] was 4.15%; in experiment [2], 5.55%; in experiment [3], -22.5%; in experiment [4] it was 1.35%; in experiment [5], -1.55%; in experiment [6], 21.6%.

As for `CCOP(=O)(OCC)C1CCC(=O)O1` (configuration not stated), the growth inhibition in experiment [1] was -14.2%; in experiment [2], -20.2%; in experiment [3] it was -14%; in experiment [4] it was 12.4%; in experiment [5], 10.6%; in experiment [6], 10.6%.

As to `c1cc[n+]2c3c(sc2c1)CCC3`, the growth inhibition is 9.75% in experiment [1]; -8.2% in experiment [2]; -5.25% in experiment [3]; -4.15% in experiment [4]; -6.7% in experiment [5]; -26.8% in experiment [6].

Take `CC(=O)C1C=NCCN=CC(C(C)=O)C(C)=NCCCN=C1C.[Ni]` (configuration not stated): the growth inhibition in experiment [1] is 10.7%; in experiment [2], 4.3%; in experiment [3], 14.4%; in experiment [4], -2.2%; in experiment [5], 8.7%; in experiment [6], 18.5%.

With `COC1=CC23CCCN2CCc2cc4c(cc2C3C1O)OCO4` (configuration not stated), the growth inhibition in experiment [1] was -6.9% and 0.4% and -9.15%; in experiment [2] it was -23.4% and -25.8% and -28.7%; in experiment [3], 16.3% and 17.1% and 15.6%; in experiment [4] it was 4% and 8.1% and 2.4%; in experiment [5] it was -12.8% and -5.35% and -6.25%; in experiment [6] it was -3.85% and -1.8% and -36%.

For the compound `O=P1(O)NP(=O)(O)NP(=O)(O)NP(=O)(O)N1`, the growth inhibition was -9.45% in experiment [1]; 2.9% in experiment [2]; -9.8% in experiment [3]; -5.45% in experiment [4]; -18.1% in experiment [5]; -3.95% in experiment [6].

Turning to `CN(C)CCC(O)c1c[nH]c2ccccc12` (configuration not stated), the growth inhibition in experiment [1] was 6%; in experiment [2], 1%; in experiment [3], -4.1%; in experiment [4], -5.15%; in experiment [5] it was 1.15%; in experiment [6], 1.15%.

On to `O=C(O)C(=O)C(Cl)Br` (configuration not stated), for which the growth inhibition in experiment [1] is 4.95%; in experiment [2], -8.75%; in experiment [3], -2.5%; in experiment [4], -18%; in experiment [5], 2.35%; in experiment [6] it was 0.65%.

For the compound `O=C(Oc1cc(Cl)c(S(=O)(=O)F)cc1Cl)c1ccccc1Cl`, the growth inhibition in experiment [1] was 93.5% (active); in experiment [2] it was 96% (active); in experiment [3], 97.1% (active); in experiment [4] it was 86.8% (active); in experiment [5], 94.9% (active); in experiment [6], 96.8% (active).

As for `CP1CC(Br)C(Br)C1` (configuration not stated), the growth inhibition in experiment [1] was 3.6%; in experiment [2], -5%; in experiment [3], 19.9%; in experiment [4], -7.05%; in experiment [5], 6.5%; in experiment [6], 2.5%.

`O=C(O)C1C(C(=O)O)C2(Cl)C(Cl)=C(Cl)C1(Cl)C2(Cl)Cl.[Cd]` (configuration not stated): the growth inhibition in experiment [1] is 61.4%; in experiment [2], 13.9%; in experiment [3], -0.2%; in experiment [4], -14.7%; in experiment [5], -6.75%; in experiment [6], 19.4%.

Take `CN(Cc1ccccc1)C1=NCCN1`: the growth inhibition was -1.85% in experiment [1]; 7.1% in experiment [2]; -2.95% in experiment [3]; -47.8% in experiment [4]; 15.1% in experiment [5]; 9.95% in experiment [6].
